# Measurements as given in ChEMBL document CHEMBL3433997, “St. Jude Leishmania screening dataset” (2016).
# How the values were obtained:
# Assay type in all cases: functional
# [1] = target: Solute carrier family 2, facilitated glucose transporter member 1 (Homo sapiens) (UniProt P11166); assay: ST_JUDE_LEISH: Cytotoxicity at 2uM final concentration against transgenic Leishmania Mexicana promastigotes LmGLUT1 that are glucose transport deficient and complemented with the human glucose transporter GLUT1. Activity is measured by DNA content using SYBR green in vitro
# [2] = target: Hexose transporter 1 (Plasmodium falciparum) (UniProt O97467); assay: ST_JUDE_LEISH: Cytotoxicity at 2uM final concentration against transgenic Leishmania Mexicana promastigotes LmPfHT that are glucose transport deficient and complemented with the Plasmodium falciparum hexose transporter. Activity is measured by DNA content using SYBR green in vitro
# [3] = target: Glucose transporter (Leishmania mexicana) (UniProt O61059); assay: ST_JUDE_LEISH: Cytotoxicity at 2uM final concentration against transgenic Leishmania Mexicana promastigotes LmGT2 that are glucose transport deficient and complemented with the L. Mexicana glucose transporter 2. Activity is measured by DNA content using SYBR green in vitro
# Chain of Solute carrier family 2, facilitated glucose transporter member 1 (Homo sapiens) (P11166 whole entry): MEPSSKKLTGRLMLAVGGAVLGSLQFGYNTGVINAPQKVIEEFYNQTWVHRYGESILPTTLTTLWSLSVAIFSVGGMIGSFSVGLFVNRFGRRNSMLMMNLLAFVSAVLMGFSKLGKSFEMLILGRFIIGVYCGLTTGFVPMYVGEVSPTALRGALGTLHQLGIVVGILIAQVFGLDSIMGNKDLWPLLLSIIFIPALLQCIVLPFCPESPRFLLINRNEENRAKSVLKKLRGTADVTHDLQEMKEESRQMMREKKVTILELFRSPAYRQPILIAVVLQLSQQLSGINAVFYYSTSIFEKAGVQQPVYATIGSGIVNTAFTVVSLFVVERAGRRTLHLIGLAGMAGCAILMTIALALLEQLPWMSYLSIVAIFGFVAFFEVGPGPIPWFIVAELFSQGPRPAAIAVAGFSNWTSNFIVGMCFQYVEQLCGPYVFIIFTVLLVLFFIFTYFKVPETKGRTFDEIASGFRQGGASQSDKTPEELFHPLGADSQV
SMILES,inhibition [1],inhibition [2],inhibition [3]
CN1CCCc2cc(NC(=O)C=Cc3ccc(-c4ccc(F)cc4F)o3)ccc2C1,6.23%,5.24%,8.04%
N=C(NCc1ccc(O)cc1)Nc1nc(-c2ccc(OCCCn3ccnc3)cc2)cs1,1.63%,0.11%,-3.09%
O=C(Nc1ccc(-c2cncc(NCCCN3CCCC3)c2)cc1)c1ccccc1,1.36%,1.48%,1.55%
Cc1cccc2nc(-c3cccc(-c4cccc(CNCc5ccccc5)c4)c3)[nH]c12,1.86%,0.34%,0.66%
CN(C)S(=O)(=O)c1ccc(Nc2nc(NCCC3C=NC=N3)nc3cc[nH]c(=O)c23)cc1 (stereo not given),4.88%,5.35%,4.93%
CC(C)Nc1cc(C(=O)N[C@@H](Cc2ccccc2)[C@H](O)CNC(C)(C)c2cccc(C(F)(F)F)c2)cc(N2CCCCS2(=O)=O)c1,1.42%,2.46%,0.9%
CCn1c(Sc2ccc(C#N)c([N+](=O)[O-])c2)nnc1-c1cc(OC)cc(OC)c1,1.62%,0.59%,-0.03%
O=C(CCNc1ccnc(NCC2CCCCC2)n1)Nc1ccccc1,7.25%,5.25%,3.46%
CN(C)CCOc1ccnc2ccc(NC(=O)Cc3ccc(-c4ccncc4)c4ccccc34)cc12,1.07%,-0.32%,7.74%
O=C(CCCC(=O)Nc1ccc(C2=NCCN2)cc1)Nc1ccc(C2=NCCN2)cc1,0.86%,0.54%,-0.14%
COc1cc(C(=O)Nc2nc3ccccc3[nH]2)ccc1OCC(=O)Nc1cccc(C(F)(F)F)c1,2.59%,2.67%,1.11%
CN(C)Cc1ccc(-c2ccc3c(Nc4ccc(Cl)cc4F)ccnc3c2)o1,-1.45%,-1.56%,5.24%
Cc1cc(CNCC(CCNc2cc(=O)c3ccccc3[nH]2)NCc2cc(Br)cc(Br)c2)oc1C (stereo not given),4.51%,2.43%,3.29%
NC(=O)C1CCN(Cc2cccc(-c3cccc(-c4nc5cc(F)ccc5[nH]4)c3)c2)CC1,-0.94%,1.68%,1.45%
CCN(CC)CCN(Cc1ccc(-c2ccc(C(F)(F)F)cc2)cc1)C(=O)Cn1c(CCc2ccccc2F)nc(=O)c2ccccc21,3.8%,3.39%,2.3%
O=S(=O)(c1c(Cl)cc(Cl)cc1Cl)N1CCCCC(c2ccc(Cl)cc2)=N1,-1.49%,-1.87%,-1.41%
O=C(Nc1cccc(-c2csc(NC(=O)c3ccc4ccccc4c3)n2)c1)c1ccc2ccccc2c1,1.53%,1.22%,0.66%
COc1ccc(NC(=O)[C@H](Cc2ccccc2)Nc2cc(C)nc(NCCN3CCCC3)n2)cc1,11.2%,9.21%,7.49%
O=C(Nc1cccc(-c2ccc(CN3CCC(O)CC3)cc2)c1)c1cccc(Cl)c1,3.01%,3.03%,2.17%
CC(C)NC(C)(C)CN(Cc1ccc(-c2ccc(C(F)(F)F)cc2)cc1)C(=O)Cn1c(CCc2cccc(F)c2F)nc(=O)c2ccccc21,0.37%,-0.61%,-0.1%
COc1ccccc1CCN(C)CCN1CCC(NC(=O)c2ccc(-c3ccc(C(F)(F)F)cc3)cc2)CC1,1.81%,1.97%,1.05%
CCNC(=O)Nc1cccc(-c2cccc(-c3nc4cc(C(F)(F)F)ccc4[nH]3)c2)c1,10%,7.8%,7.55%
Cc1ccc(NC(=O)C2CCC2)cc1-c1ccc(C(=O)NCC2CC2)cc1,1.36%,0.51%,0.3%
CO/C(=C\C=C\c1cc2cc(Cl)c(Cl)cc2[nH]1)C(=O)NCCCCN1CCN(c2ccccc2OC)CC1,3.1%,2.16%,1.91%
CNC(=N)c1ccc(NC(=O)c2ccc(C(=O)Nc3ccc(C(=N)NC)cc3)cc2)cc1,1.44%,2.97%,1.84%
